The record followed here is the OligoGym collection.
Also: reference of the scale not given here.

The first assay addresses DHCR7. Put plainly: pooled miR-30 sensor sort-seq; sequence = guide strand. As to conditions: shRNA.
Take TGATACTTGTTCACAACCCCTG: the sensor-assay potency score (higher = more potent) is -0.124.

As for AACAGCTTGAAGTCAAACCACT, the sensor-assay potency score (higher = more potent) was -1.51.

With TTGCAGTCTCTGGCGCTGGTGG, the sensor-assay potency score (higher = more potent) was -0.837.

The sequence TTGTAAAAGAAATTGCCTGTGA registered a sensor-assay potency score (higher = more potent) of 0.127.

For TTGGCTTTGGGAATGTTGGGTT, the sensor-assay potency score (higher = more potent) was 0.501.

The sequence TTGAAGAACAGCTTGAAGTCAA returned a sensor-assay potency score (higher = more potent) of 0.748.

Regarding TGAATTTGCAGTCTCTGGCGCT, the sensor-assay potency score (higher = more potent) stood at 0.0615.

The sequence TTGACCATGGCGAAGGTGGAGA displayed a sensor-assay potency score (higher = more potent) of -0.859.

TATAGGTGGAGTCTTGGCCCAG: the sensor-assay potency score (higher = more potent) is -1.1.

TACTTGTTCACAACCCCTGCAG gave a sensor-assay potency score (higher = more potent) of -0.0403.

The target in the next assay is DHPS. Described as above. As to conditions: shRNA.
In turn, TTGCTGTACAGCGCGCCCGAAG had a sensor-assay potency score (higher = more potent) of -1.67.

Turning to TCGGGCGGCAACGTCGAGCTGT, the sensor-assay potency score (higher = more potent) is -0.875.

TAATACACGGACTCTGGGTTGT returned a sensor-assay potency score (higher = more potent) of -0.152.

Sequence TTCTTCTCGATCATGGCATTGA registered a sensor-assay potency score (higher = more potent) of -0.43.

On to TCGAGCTGTGCTTTAGCACGGC, for which the sensor-assay potency score (higher = more potent) is -0.48.

TGAGGTTGGATGTATATCCCAG registered a sensor-assay potency score (higher = more potent) of -0.155.

In the case of TTGTGCTGCACAAGGTAGCGAA, the sensor-assay potency score (higher = more potent) was -0.894.

Regarding TAGGAATGGAAGAAGATCATGT, the sensor-assay potency score (higher = more potent) worked out at 0.621.

The sequence TTGGTTGCTTGGAAGCCGGTGG gave a sensor-assay potency score (higher = more potent) of -0.209.

As to TTGATGTAAACAGCGTAGTCGG, the sensor-assay potency score (higher = more potent) was -0.879.

Consider TATCCCAGGAAAATGGTGCAGC, for which the sensor-assay potency score (higher = more potent) is -0.649.

Sequence TATTGATCCCGTTCTCCCGGAG registered a sensor-assay potency score (higher = more potent) of -0.362.

Regarding TGATGTAAACAGCGTAGTCGGC, the sensor-assay potency score (higher = more potent) is -0.353.

Sequence ATTGACTTGCTGTACAGCGCGC had a sensor-assay potency score (higher = more potent) of -0.633.

Turning to TTTCCGATCCTATTGATCCCGT, the sensor-assay potency score (higher = more potent) was -0.549.

In the case of AAAGGTTTCAGCCACAAGCAGG, the sensor-assay potency score (higher = more potent) is -1.41.

For TAGCTGACCAAAAAGTAGGGGA, the sensor-assay potency score (higher = more potent) was found to be 0.0141.

Regarding TACGTCCACCATGTTGTGCTGC, the sensor-assay potency score (higher = more potent) is -0.635.

Consider TTGACTTGCTGTACAGCGCGCC, for which the sensor-assay potency score (higher = more potent) stood at 0.283.

Consider TAAACAGCGTAGTCGGCCCCGT, for which the sensor-assay potency score (higher = more potent) is -0.782.
